High-throughput results deposited in PubChem by National Center for Advancing Translational Sciences (NCATS).
AMA1-RON2 inh = inhibitors of Plasmodium falciparum AMA1-RON2 interaction; AID 720542; 360,000 compounds, 0.2% hits; AlphaScreen AMA1-biotinylated RON2 peptide binding; Potency, µM (series often up to 58.2 µM), without a hit: top-dose activity change, negative = inhibition, usual class: inhibitors;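 note: 0% = vehicle wells and -100% = peptide control; nearly all actives have a fitted effect of over 45% in size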
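AMA1 (3D7) with his tag at 25 nM final met compounds first, then biotinylated RON2 peptide at 25 nM; detection used donor plus acceptor beads, 10 µg/mL apiece, read by AlphaScreen after 30 min at room temperature.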
AmpC inh detg = inhibitors of E. coli AmpC beta-lactamase with detergent; P00811; Potency, µM (titrated, usually from 114 µM), inactives show top-dose activity change, negative = inhibition, actives largely listed as inhibitors; AmpC hydrolysis of nitrocefin, absorbance 480 nm, 0.01% Triton; AID 485294; 370,000 compounds, 0.041% hits;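 note: 0% = no-compound wells and -100% = no-enzyme wells; nearly all actives have a fitted effect of over 25% in size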
Target sequence (P00811 whole entry, looked up): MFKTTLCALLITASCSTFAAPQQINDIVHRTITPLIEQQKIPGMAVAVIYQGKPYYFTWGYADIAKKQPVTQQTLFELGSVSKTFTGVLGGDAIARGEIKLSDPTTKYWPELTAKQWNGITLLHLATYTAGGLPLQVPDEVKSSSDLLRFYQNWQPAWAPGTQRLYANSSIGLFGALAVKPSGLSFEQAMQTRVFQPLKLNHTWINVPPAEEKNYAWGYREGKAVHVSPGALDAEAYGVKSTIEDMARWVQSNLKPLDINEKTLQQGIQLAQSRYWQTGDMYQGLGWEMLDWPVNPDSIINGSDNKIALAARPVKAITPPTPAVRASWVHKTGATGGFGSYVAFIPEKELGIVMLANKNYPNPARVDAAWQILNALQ
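20 mM phosphate pH 7.0 + 0.01% (detergent screen) or 0.0001% Triton X-100; 5.3 nM AmpC reagent; cpd preinc 15 min RT; nitrocefin (800 uM stock) to start; A480 q20 s × 4 min; Activity was normalised to no-enzyme and no-compound control wells.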
RE007 growth inh = less growth of the S. pombe RE007 Vpr strain; S. pombe RE007 Vpr strain, BacTiter-Glo ATP luminescence, 24 h; Potency, µM (highest dose often 92.2 µM), for inactives: at the top dose activity change, negative = less growth, actives largely listed as inhibitors; 360,000 compounds, 0.21% hits; active = well fitted falling curve with a large enough effect; inconclusive = small, poorly fitted or top-dose-only effect; inactive = no such curve, though single readings can be large or run the other way; note: nearly all actives have a fitted effect of over 50% in size
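Fission yeast RE007 carrying one integrated HIV-1 vpr copy, seeded at OD 0.01 in PMG+AL medium with 23 nL pinned compound. Grown 24 h at 30 degrees; viability read by BacTiter-Glo luminescence after 5 min.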
AmpC inh no detg = AmpC beta-lactamase inhibition without detergent. P00811. AmpC nitrocefin hydrolysis, absorbance 480 nm, 0.0001% Triton. Potency, µM (titrated, usually from 57.1 µM), inactives show top-dose activity change, negative = inhibition, usual class: inhibitors. 330,000 compounds, 0.52% hits. AID 485341;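 note: plate controls were no compound for no effect and no enzyme for full effect; nearly all actives have a fitted effect of over 20% in size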
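AmpC (5.3 nM in the dispensed reagent) in 20 mM phosphate pH 7.0 with 0.01% (detergent screen) or 0.0001% Triton X-100 was preincubated with compounds for 15 min at room temperature. Nitrocefin was then added from an 800 uM solution, and hydrolysis was followed at 480 nm.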
* = called active by the depositor; ? = inconclusive; . = no result given; [ ] = remark or other dose. Most compounds without a hit are left out; they make up all but 0.79% or so of the library. Unless noted, calls come from the whole dose curve; as a rule, active = well fitted curve in the direction sought with a large enough effect; inconclusive = small, poorly fitted or top-dose-only effect, or another doubt; inactive = no such curve, though single readings can be large; an effect the other way counts as inactive or inconclusive. Unless noted, % is set by controls: 0 for no effect and ±100 for the full control effect; potency is the fitted concentration of half-maximal effect.

SMILES | AMA1-RON2 inh | AmpC inh detg | RE007 growth inh | AmpC inh no detg
COc1ccc(CCNC(=S)NC(=O)c2ccccc2)cc1C | 37% | -6% | -14% | 11µM*
COC(=O)c1ccc(C(=O)OC)c(NC(=O)c2c(-c3ccccc3)c(-c3ccccc3)nn(C)c2=O)c1 | . | 0% | . | .
C=CCOc1ccccc1CNc1ccc2c(c1)OCCO2 | -25% | -5% | -4% | -6%
O=S(=O)(N/N=C/c1ccc(N2CCOCC2)cc1)c1ccc(Br)cc1 | -1% | ? | -21% | 11µM*
Clc1ccc2[nH]c3c(c2c1)CCc1cn[nH]c1-3 | -14% | -13% | 35µM* | -30%
CCC1CCCCN1S(=O)(=O)c1ccc(NC(=O)c2cc(=O)c3c(C)cc(C)cc3o2)cc1 (configuration not stated) | . | 6% | . | .
COc1ccccc1NC(=O)Cn1c(=O)n(CCC(=O)NCC2CCCO2)c(=O)c2cc(OC)c(OC)cc21 (configuration not stated) | . | -6% | . | .
CC(C)C[C@@H]1NC(=O)[C@H](Cc2ccc(O)cc2)NC(=O)c2cc([N+](=O)[O-])cc(I)c2NCCC[C@@H](C(N)=O)NC1=O | -1% | ? | -4% | 4µM*
COc1cccc(NC(=O)CN2CC(c3ccccc3)CC2=O)c1 (configuration not stated) | -8% | -11% | 4% | 2%
COc1ccc(/C(C)=N/OC/C(O)=C(\C#N)c2nc3ccccc3[nH]2)cc1OC | 65% | -5% | 37% | -8%
CCOc1ccc(-n2c(SCC(=O)NCc3ccco3)nnc2-c2c[nH]c3ccccc23)cc1 | -1% | ? | 8% | 1.4µM*
COc1ccc(-c2noc(CSc3nc4ccccc4[nH]3)n2)cc1OC | . | -1% | . | .
N#Cc1ccc(/C=C/C(=O)c2cccnc2)cc1 | -2% | -11% | 45µM* | -6%
COc1ccc(S(=O)(=O)n2nc(-c3ccco3)nc2NCc2ccc(OC)c(OC)c2)cc1 | . | -2% | . | .
Cn1c(=O)[nH]c(=O)c2c1nc1n(CCO)c(-c3ccccc3)cn21 | . | 1% | . | .
COC(=O)c1ccc(N2C(=O)CC(N3CCC(O)(c4ccc(Br)cc4)CC3)C2=O)cc1 (configuration not stated) | 10% | 1% | 35µM* | 53%
COC(=O)c1ccc(N2C(=O)CC(N3CCC(n4c(=O)[nH]c5ccccc54)CC3)C2=O)cc1 (configuration not stated) | 0% | ? | 14µM* | 32%
CN(C)c1cccc(NC(=O)C2Cc3c(-c4ccc(Cl)cc4)ccnc3O2)c1 (configuration not stated) | 25µM* | . | -16% | .
COc1ccc(C)cc1NC(=O)C(Sc1nnc(Nc2ccccc2F)s1)c1ccccc1 (configuration not stated) | -17% | -8% | -8% | 3.5µM*
COc1cccc(C(=O)CN2CCN(S(=O)(=O)c3ccc(Cl)cc3)CC2)c1 | . | 8% | . | .
CCOc1ccc2nc(/N=C/c3c(C)[nH]n(-c4ccc(C)cc4)c3=O)sc2c1 | 1% | ? | 13µM* | -6%
Cc1ccc(Nc2c(-c3cc(Br)ccc3F)nc3cc(C)ccn23)cc1 | . | -2% | . | .
COc1ccccc1NC(=O)Nc1nc(CC(=O)Nc2ccc(N(C)C)cc2)cs1 | 18µM* | ? | -4% | -48%
COc1ccc(NC(=S)N(CCc2c(C)[nH]c3ccc(C)cc23)Cc2ccco2)cc1 | 20% | ? | 0% | 18µM*
Cc1[nH]n(-c2ncc(-c3ccc(Cl)cc3)s2)c(=O)c1C(c1ccc(Cl)cc1)C(C#N)C#N (configuration not stated) | 24% | -2% | 1% | 40µM*
SMILES | AMA1-RON2 inh | AmpC inh detg | RE007 growth inh | AmpC inh no detg
O=C(Cn1c(SCC(=O)Nc2ccc(F)cc2)nc2ccccc21)NCc1ccccc1Cl | . | -1% | . | .
CC1CN(CN2C(=O)c3ccccc3C2=O)CC(C)O1 (configuration not stated) | -5% | 10% | 1% | 5.6µM*
CCC1CN(C(=O)C2CCN(S(=O)(=O)c3c(C)noc3/C=C/c3ccc(C)cc3)CC2)c2cc(C)ccc2O1 (configuration not stated) | . | 21% | . | .
CCOc1cc(/C=N/N=C(/N)c2nonc2N)cc(Br)c1OCc1ccc(Cl)cc1 | -7% | 3% | -12% | 16µM*
COC(=O)c1c(NC(=O)CN2C(=O)NC3(CCc4ccccc4C3)C2=O)sc2c1CCCCC2 (configuration not stated) | -5% | -16% | -1% | 3.5µM*
Cc1ccnc(NS(=O)(=O)c2ccc(NC(=O)c3ccc(S(=O)(=O)N4CC(C)OC(C)C4)cc3)cc2)n1 (configuration not stated) | -6%[11.6 µM] | -3% | -9% | 32µM*
Cc1nc(N2CCCC2)c2c(C(=O)Nc3ccc(Br)cc3F)c(C)oc2n1 | . | 12% | . | .
Cn1c(=O)c(Oc2cc(Cl)cc(Cl)c2)nc2ccccc21 | 14% | 2% | 10% | 0.4µM*
CCc1cccc(OCC(=O)Nc2ccc(S(=O)(=O)Nc3ccccn3)cc2)c1 | 2% | -6% | -4% | 10µM*
Cc1cc(C)c(C#N)c(Sc2nnnn2-c2ccccc2)n1 | -2% | ? | 4% | 0.56µM*
CC1=C(C(=O)OC(C)C)C(c2cccc([N+](=O)[O-])c2)n2c(cc(=O)[nH]c2=S)N1 (configuration not stated) | 34% | -16% | 29% | 35µM*
